# Data as given in PubChem BioAssay AID540259 (Broad Institute, 2011).
# Results with a measured potency or affinity are listed apart. Activity calls are given as the source filed them.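 The calls were made as follows: active = cell killing, meaning signal decrease, with fitted half-maximal dose at or below ten times the top valid tested dose; inconclusive = poor fit, or flat curve with 30 to 70% signal loss; inactive = the rest.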
# Experiment: HeLa cell cytotoxicity, dose response, cytotoxicity control for MITF activator project, CellTiter-Glo luminescence, cherry-pick samples (AID 540259)
# Conditions: HeLa viability, CellTiter-Glo ATP luminescence, 24 h; series mostly up to 35 µM
row,Compound,outcome
1,c1ccc(-c2noc(CCC3CCCC3)n2)cc1,inactive
2,c1ccc2c(c1)NC1(CCCC1)n1c-2nc2ccccc21,inactive
3,Cc1ccsc1C(=O)OCc1nnc(-c2ccccc2)o1,inactive
4,CC(C)(C)c1ccc(SCCc2ccccn2)cc1,inactive
5,CN(C)c1ccc(/C=C/c2cccc[n+]2[O-])cc1,inactive
6,COc1ccc(-c2ccc(C(=O)C3CC3)cc2)cc1,inactive
7,CSc1cccc(NC(=O)c2cnn3ccccc23)c1,inactive
8,COc1ccc(/C=C2\SC(=O)N(CCNC(=O)C3CC4C=CC3C4)C2=O)cc1 (configuration not stated),inactive
9,CC(C)(C)c1ccc(C(=O)Nc2ccc(F)cc2)s1,inactive
10,N#Cc1c(-c2ccc(Cl)cc2)ccn2nc(C3CCCCC3)nc12,inactive
11,COc1ccc(C(=O)CN2Cc3ccccc3C2=N)cc1,inactive
12,Cc1ccc(-n2nnc3ccccc3c2=O)cc1C,inactive
13,C/C(=C\C(=O)c1cccnc1)Nc1ccc(C)c(C)c1,inactive
14,CCN(CC)S(=O)(=O)c1cc(C(=O)Nc2cc(C)[nH]n2)ccc1Cl,inactive
15,COc1ccc2ccccc2c1/C=N/Nc1cccc(C(=O)O)c1,inactive
16,O=C(Cc1ccc(O)cc1)NC1CCCCCC1,inactive
17,Clc1ccc(-c2cnnc(-c3ccccn3)n2)cc1,inactive
18,O=C(Cc1ccccc1)Nc1nc(-c2cccs2)cs1,inactive
19,O=C(NCCSc1ccccn1)c1ccc(Cl)cc1Cl,inactive
20,O=C(Nc1ccccc1)Nc1ccc2nnsc2c1,inactive
21,COC(=O)Cc1csc(Nc2ccccc2Cl)n1,inactive
22,COc1ccc2sc(NCc3ccccc3)nc2c1,inactive
